The panel holds about 83,000 compounds, 20% with a hit somewhere; the sample as a whole holds those more often.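 Plates (96-well) were seeded with cells, treated with compound at one concentration, and incubated for 48 hours before percent growth was determined.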 A number with no mark means an inactive call. Activity calls are given as the source filed them. How the source made its calls: active means growth percent below 10; inactive means the rest.
Experiments:
Test in all cases: NCI-60 one-dose screen, 48 h (100 = growth as untreated, 0 = no growth, -100 = all killed)
Details in all cases: 10 µM unless noted
SK-MEL-2 melanoma = test system: SK-MEL-2 melanoma
EKVX NSCLC = test system: EKVX NSCLC
SN12C renal = test system: SN12C renal
UO-31 renal = test system: UO-31 renal
TK-10 renal = test system: TK-10 renal
ACHN renal = test system: ACHN renal
CAKI-1 renal = test system: CAKI-1 renal
A498 renal = test system: A498 renal
CCRF-CEM leukemia = test system: CCRF-CEM leukemia
MOLT-4 leukemia = test system: MOLT-4 leukemia

Row | SMILES | growth (SK-MEL-2 melanoma) | growth (EKVX NSCLC) | growth (SN12C renal) | growth (UO-31 renal) | growth (TK-10 renal) | growth (ACHN renal) | growth (CAKI-1 renal) | growth (A498 renal) | growth (CCRF-CEM leukemia) | growth (MOLT-4 leukemia)
1 | Cn1cc(-c2csc(-c3ccc(Cl)cc3)n2)c2cccnc21 | -22% [100 µM] (active) | -14.4% [100 µM] (active) | -42.7% [100 µM] (active) | -37.5% [100 µM] (active) | -26.1% [100 µM] (active) | -50.9% [100 µM] (active) | -29.3% [100 µM] (active) | -79.9% [100 µM] (active) | -18.8% [100 µM] (active) | 
2 | COc1ccc(-c2cn(-c3cc(OC)c(OC)c(OC)c3)c(=O)n2C(C)=O)cc1 | 86.3% | 91% | 91.3% | 84.3% | 98.9% | 87.1% | 12.1% | 68.3% | 91.7% | 
3 | CCN(c1ccc(Cl)cc1)c1nc(-c2ccc([N+](=O)[O-])cc2)cs1 | 101% | 79.5% | 98.5% | 71.9% | 115% | 95.9% | 79.6% | 63.8% | 101% | 
4 | c1ccc(C2=NN[C@H](c3cn(-c4ccccc4)nc3-c3ccccc3)C2)cc1 | 54.8% | 41.4% | 46.6% | 9.32% (active) | 17.9% | -4.87% (active) | 4.95% (active) | 54.5% | 89.3% | 80.5%
5 | Cc1cc2c(O)c(-c3cc(Cl)ccc3Cl)c3sc(=O)oc3c2cc1C | 74% | 94.6% | 66.9% | 85.3% | 113% | 79.8% | 53.9% | 30.1% | 53.8% | 
6 | Cc1ccc(-c2csc(NC(=O)CN3CCN(c4cc5c(cc4F)c(=O)c(C(=O)O)cn5C4CC4)CC3)n2)cc1 | -13.5% (active) | 16.5% | 16.4% | 12.1% | 15.9% | 4.32% (active) | 20.8% | 7.69% (active) | 8.52% (active) | 
7 | CN(C)CCNc1nc2c3cc(Cl)ccc3nn2c2ccccc12 | 95.2% | 49.8% | 40.9% | 28.2% | 97.8% | 22.7% | 40.4% | -6.05% (active) | 47.1% | 
8 | COc1ccc(/C=N/C2=C(C#N)C(c3cccc(Cl)c3)c3c(ccc4ccccc34)O2)cc1 (stereo not given) | 51.2% | 33.9% | 39.6% | 43% | 82% | 31% | 20.3% | -4.91% (active) | 16.9% | 
9 | O=c1oc2ccc([N+](=O)[O-])cc2cc1Br | 106% | 102% | 105% | 88.5% | 105% | 117% | 94.5% | 99.7% | 109% | 
10 | C#CCOc1ccc2ncnc(Nc3ccc(NC(=O)CCl)cc3)c2c1 | -7.65% (active) | -0.0323% (active) | -13.2% (active) | -25.8% (active) | 1.64% (active) | -51.2% (active) | 35.8% | 55.9% | -23.7% (active) | 
11 | Cc1ccc(-c2nc3nc(-c4ccccc4)nc(N4CCNCC4)c3o2)cc1 | -92.7% (active) | -65.5% (active) | -78.3% (active) | -91.8% (active) | -96.5% (active) | -97.2% (active) | -99% (active) | -88.7% (active) | -69.3% (active) | 
12 | CCOC(=O)C1=NN(c2ccccc2)C(=O)/C1=C\N1C(=O)CC(=O)NC1=S | 98% | 103% | 95.6% | 77.4% | 96% | 101% | 41.2% | 104% | 96.2% | 99%
13 | Cc1ccc(/C=N/Nc2nc(Nc3ccccc3)nc(-n3nc(C)cc3C)n2)cc1 | 32.6% | 27.3% | 48.9% | 20.1% | 3.47% (active) | 35.5% | -21.1% (active) | 58.5% | 41% | 42.3%
14 | O=[N+]([O-])c1ccc(-c2nc(N3CCOCC3)c3c4c(sc3n2)CCCC4)cc1 | 95.6% | 93.8% | 106% | 67.2% | 105% | 96.2% | 76.5% | 109% | 101% | 86.4%
15 | C#Cc1cccc(Nc2ncnc3ccc(-c4cncc(NS(C)(=O)=O)c4)cc23)c1 | -39.7% (active) | 4.65% (active) | 24.2% | 38.4% | -3.64% (active) | 33.2% | 54.9% | -10.7% (active) | 14% | -28.3% (active)
16 | Oc1ccc(CN2CCC(N3CCCCC3)CC2)c2cccnc12 | 2.95% (active) | 45.6% | 22.2% | 5.93% (active) | -58.5% (active) | 8.86% (active) | 44% | 71.3% | 35.8% | 41.2%
17 | CC1(C)CC2=C3C=C[C@@H]4[C@@]5(C)CCC(=O)C(C)(C)[C@@H]5CC[C@@]4(C)[C@]3(C)CC[C@@]2(C(=O)O)CC1=O | 68.3% | 63.3% | 85.1% | 44.4% | 61.2% | 40.8% | 52.3% | 42.1% | 58% | 54.6%
18 | CC(C)NC1CCC(Nc2ccnc3cc(Cl)ccc23)CC1 (stereo not given) | 116% | 97.1% | 102% | 68.8% | 86.8% | 96.8% | 121% | 89.2% | -32.1% (active) | 69.2%
19 | N=C(N)c1ccc(-c2ccc(-c3cc(Cl)cc(Cl)c3)o2)o1 | -43.5% (active) | -88.2% (active) | -67.6% (active) | -68.1% (active) | -76.3% (active) | -88.7% (active) | -74.7% (active) | 58.8% | -39.1% (active) | -60.4% (active)
20 | O=C1c2cccnc2C(=O)c2c1c(C(=O)NCCCN1CCCCC1)c1ccccn21 | -40.3% (active) | -100% (active) | -65.1% (active) | -34.5% (active) | -1.12% (active) | -45.2% (active) | -14.6% (active) | -78.1% (active) | -25.6% (active) | -43.9% (active)
21 | O=[N+]([O-])C1C(c2ccccc2)C12c1ccccc1-c1ccccc12 (stereo not given) | -1.42% (active) | 77.9% | 23% | 28.3% | 23.2% | 29.6% | 34.6% | -12.8% (active) | -12.1% (active) | -17.1% (active)
22 | CN1CCN(Cc2ccc3c(NNC(=O)c4ccccc4)nc4cc(F)ccc4n23)CC1 | 57.7% | 21.5% | 17.2% | 7.31% (active) | 30% | 11.5% | 11.8% | -7.93% (active) | 12.2% | 12%
23 | Cc1ccc(-n2c(=S)[nH]c3sc4c(c3c2=O)CCC(=O)C4)cc1 | 39.6% | 93.7% | 40.3% | 43.8% | 83.5% | 39.4% | 28.6% | 109% | 20.8% | 48.9%
24 | Fc1cccc(CNc2c3ccccc3nc3ccccc23)c1F | 107% | 62.9% | 49% | 40.1% | 89.2% | 30.6% | 45.7% | -0.792% (active) | 62.4% | 28.4%
25 | O=C1c2cccc(NCCN=Cc3cc(O)ccc3O)c2C(=O)c2c(NCCN=Cc3cc(O)ccc3O)cccc21 | 20.9% | 3.36% (active) | -24.7% (active) | -18% (active) | -12.1% (active) | 0.31% (active) | -37.1% (active) | -48.6% (active) | -58.7% (active) | -53.1% (active)
26 | CCCCN1C(=O)/C(=c2\sc3n(c2=O)C2C(NN=3)N(CC)C(=O)N2CC)c2ccccc21 (stereo not given) | 21.9% | 52.1% | 19.3% | 18.4% | 55.9% | 23.9% | 18.1% | -2.15% (active) | 7.34% (active) | 11.1%
